Sampled rows, rich in hits. Any-hit rate of the full collection: about 11%.
Pf growth 48h: inhibits P. falciparum growth in the first generation, 48 h. P. falciparum luciferase growth in erythrocytes, 48 h. Potency, µM (series often up to 28.7 µM), without a hit: at the highest dose activity change, negative = inhibition, hits mostly inhibitors. 310,000 compounds, 5.9% hits
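Compounds are pin-transferred into medium, infected erythrocytes (2% hematocrit, 0.1% parasitemia final) are added, and plates sit one parasite generation at 37 C in 5% CO2. Detection reagent is then added and luminescence measured.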
AmpC inh detg: inhibitors of E. coli AmpC beta-lactamase with detergent; Potency, µM (doses to about 114 µM), for the others: at the top dose activity change, negative = inhibition, usual class: inhibitors; AID 485294; 370,000 compounds, 0.041% hits; AmpC hydrolysis of nitrocefin, absorbance 480 nm, 0.01% Triton; P00811;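 further: 0% = no-compound wells and -100% = no-enzyme wells; nearly all actives have a fitted effect of over 25% in size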
Target sequence (P00811 whole entry, looked up): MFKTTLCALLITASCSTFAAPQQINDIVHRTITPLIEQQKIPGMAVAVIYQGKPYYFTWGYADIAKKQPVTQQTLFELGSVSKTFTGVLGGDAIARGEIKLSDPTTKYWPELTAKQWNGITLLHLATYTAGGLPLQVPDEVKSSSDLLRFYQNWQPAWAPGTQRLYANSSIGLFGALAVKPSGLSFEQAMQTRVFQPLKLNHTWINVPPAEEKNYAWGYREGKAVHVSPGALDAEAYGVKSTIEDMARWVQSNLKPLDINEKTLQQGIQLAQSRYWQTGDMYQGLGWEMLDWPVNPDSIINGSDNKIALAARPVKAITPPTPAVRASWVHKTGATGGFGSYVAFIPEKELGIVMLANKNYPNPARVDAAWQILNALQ
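AmpC (5.3 nM in the dispensed reagent) in 20 mM phosphate pH 7.0 with 0.01% (detergent screen) or 0.0001% Triton X-100 was preincubated with compounds for 15 min at room temperature. Nitrocefin was then added from an 800 uM solution, and hydrolysis was followed at 480 nm.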
Pf growth 96h: P. falciparum growth inhibition at 96 hours. P. falciparum luciferase reporter growth, 96 h. Potency, µM (titrated, usually from 28.7 µM), for the others: at the top dose activity change, negative = inhibition, hits mostly inhibitors. 320,000 compounds, 6.9% hits. AID 504834
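Erythrocytes infected with luciferase-expressing P. falciparum were dispensed at 2% hematocrit and 0.05% parasitemia (final), then incubated with compounds 96 hours at 37 C in 5% CO2. Luminescence after detection reagent addition reported growth.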
AMA1-RON2 inh: AMA1-RON2 (P. falciparum) interaction inhibition | Potency, µM (series often up to 58.2 µM), for inactives: at the highest dose activity change, negative = inhibition, most hits filed as inhibitors | 360,000 compounds, 0.2% hits | AlphaScreen AMA1-biotinylated RON2 peptide binding;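 further: 0% = vehicle wells and -100% = peptide control; nearly all actives have a fitted effect of over 45% in size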
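AMA1 (3D7) with his tag at 25 nM final met compounds first, then biotinylated RON2 peptide at 25 nM; detection used donor plus acceptor beads, 10 µg/mL apiece, read by AlphaScreen after 30 min at room temperature.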
AmpC inh no detg: AmpC beta-lactamase inhibition without detergent; P00811; AmpC nitrocefin hydrolysis, absorbance 480 nm, 0.0001% Triton; Potency, µM (top dose mostly 57.1 µM), without a hit: at the highest dose activity change, negative = inhibition, usual class: inhibitors; 330,000 compounds, 0.52% hits;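 further: plate controls were no compound for no effect and no enzyme for full effect; nearly all actives have a fitted effect of over 20% in size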
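AmpC (5.3 nM in the dispensed reagent) in 20 mM phosphate pH 7.0 with 0.01% (detergent screen) or 0.0001% Triton X-100 was preincubated with compounds for 15 min at room temperature. Nitrocefin was then added from an 800 uM solution, and hydrolysis was followed at 480 nm.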
HCV inh: inhibitors of hepatitis C virus infection | Huh7.5.1 HCVcc-Cre infection, luciferase reporter, 44 h | Potency, µM (highest dose often 41.8 µM), without a hit: top-dose activity change, negative = inhibition, usual class: inhibitors | 340,000 compounds, 3.4% hits
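Whole-lifecycle infectious HCVcc-Cre system; cells 1,000/well, compound then virus (~0.5 moi) added 4 h after plating, 44 h culture. Luciferase read 15 sec following 15 min substrate incubation, room temp.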
Numbers without * were called inactive; i = inactive; ? = inconclusive; / = no result shown. The call rests on the fitted dose curve; in most records, active means well fitted curve in the direction sought with a large enough effect; inconclusive means small, poorly fitted or top-dose-only effect, or another doubt; inactive means no such curve, though single readings can be large; an effect the other way counts as inactive or inconclusive. Unless noted, on the % scale 0 is the no-effect control and ±100 the full control effect; potency means the concentration at half of the fitted maximal effect.

SMILES	Pf growth 48h	AmpC inh detg	Pf growth 96h	AMA1-RON2 inh	AmpC inh no detg	HCV inh
CCOC(CNC(=O)c1ccc2nc(N3CCC(C)CC3)sc2c1)OCC	?	0.6%	9.28µM*	-8.0%	63.5%	-10.0%
CCOC(=O)C1CCCN(C(=O)c2sc3nc(-c4ccc(OC)cc4)cn3c2C)C1 (stereo unspecified)	13.1µM*	-12.3%	-16.2%	10.9%	115.8%	-26.6%
Cc1cc(C)cc(NC(=O)COC(=O)COc2cccc3c2OC(C)(C)C3)c1	9.4%	?	8.5%	-2.5%	35.5µM*	1.1%
O=C(O)COc1ccccc1-c1nc(-c2ccccc2)c(-c2ccccc2)[nH]1	-0.1%	-3.1%	314.7%	-8.4%	3.16µM*	-2.6%
CC(=O)CCc1ccc(OCC(O)CNC2CCCc3ccccc32)cc1 (stereo unspecified)	?	-10.8%	?	-1.3%	-2.6%	?
COc1ccc(CN(C)CC(O)COc2ccc(-c3ccccc3)cc2)cc1OC (stereo unspecified)	?	-3.3%	0.0%	2.5%	123.7%	7.08µM*
Cc1ccc(C(=O)NNC(=O)c2ccc(Br)s2)cc1S(=O)(=O)N1CCOCC1	-21.0%	?	-22.2%	43.2%	-55.4%	-0.3%
COc1ccc2c(c1OC)C(=O)N1N=C(c3ccc(-c4ccccc4)cc3)CC21 (stereo unspecified)	?	2.3%	?	-1.4%	-15.4%	17.4%
O=C(Nc1ccc(S(=O)(=O)NCCc2ccccc2)cc1)c1ccncc1	29.0%	-5.6%	?	10.2%	-35.6%	11.2µM*
O=C(Nc1ccc(Cl)c(S(=O)(=O)N2CCOCC2)c1)C1CCCC1	/	/	/	22.1%	-42.2%	?
Cc1cc(C)cc(OC(=O)c2cc(-c3ccc(Cl)cc3)on2)c1	/	24.7%	/	/	/	/
O=[N+]([O-])c1ccc(/C=C/c2nc3ccc([N+](=O)[O-])cc3[nH]2)cc1	4.15µM*	3.4%	-16.7%	1.1%	-13.6%	-28.2%
CN1CC(C(=O)c2ccc(Cl)cc2)C(c2ccc(Cl)cc2Cl)C1 (stereo unspecified)	?	10.9%	?	31.6µM*	80.0%	-17.6%
COC(=O)c1ccc(C(=O)NC2CCCc3c2cnn3-c2ccc(C)c(C)c2)cc1 (stereo unspecified)	-4.6%	?	?	2.9%	-0.9%	12.6µM*
CCc1ccc(NC(=O)CSC2=C(C#N)C(c3ccc4c(c3)OCO4)CC(=O)N2)cc1 (stereo unspecified)	/	/	/	-10.0%	/	11.2µM*
O=C1CC(c2ccccc2C(F)(F)F)c2c(c3ccccc3[nH]c2=O)O1 (stereo unspecified)	/	0.0%	/	/	/	/
CC1CCN(S(=O)(=O)c2ccc3c(c2)N(CC(=O)O)C(=O)CO3)CC1	/	2.0%	/	/	/	/
COc1ccc(C2c3cc(OC)c(OC)cc3CCN2C(=O)c2ccccc2Br)cc1OC (stereo unspecified)	11.7µM*	-3.4%	?	-5.8%	138.3%	?
Cc1c(Cl)cccc1NC(=O)Cn1nc(C(F)(F)F)c2c1CCC2	/	29.1%	/	/	/	/
COc1ccccc1OCCSc1nc2ccccc2n1CC(=O)N1CCOCC1	/	-5.3%	/	/	/	/
CCC(c1nnnn1Cc1cccs1)N1CCN(c2nc3ccccc3s2)CC1 (stereo unspecified)	9.28µM*	?	?	-11.7%	39.5%	?
COc1ccc(CN2CCSCC2)c(OC)c1C	-15.4%	-13.5%	?	-18.6%	-21.8%	-0.1%
CCc1ccc(-n2c(=O)c3c4c(sc3n(Cc3cc(=O)n5c(C)cccc5n3)c2=O)CCC4)cc1	/	12.8%	/	/	/	/
Cc1cc(C)n2c(Nc3ccc4c(c3)OCCO4)c(-c3ccco3)nc2n1	/	?	11.7µM*	/	-11.7%	/
CC(=O)N1CCc2c(sc3c2c(=O)n(-c2ccccc2C)c(=O)n3CC(=O)c2ccccc2)C1	/	-1.5%	/	/	/	/
SMILES	Pf growth 48h	AmpC inh detg	Pf growth 96h	AMA1-RON2 inh	AmpC inh no detg	HCV inh
CCOc1cc(C2C(C#N)=C(N)OC(C)=C2C(C)=O)cc(Br)c1O (stereo unspecified)	-4.4%	-7.6%	?	-11.2%	-21.4%	-21.3%
Cc1ccc(CNC(=O)C2CCC(CNS(=O)(=O)c3cccc4cccnc34)CC2)cc1 (stereo unspecified)	?	-4.1%	11.7µM*	7.3%	41.8%	-29.9%
CCOC(=O)c1cc(-c2ccccc2)n(CCCC(=O)Nc2cccc(C)c2C)c1C	/	3.2%	/	/	/	/
O=c1c2cnn(-c3ccccc3Cl)c2ncn1Cc1cccnc1	?	-2.7%	13.1µM*	4.7%	-3.9%	21.1%
O=C(OCC(=O)c1c[nH]c2ccccc12)c1cc(Br)ccc1O	-0.2%	-2.1%	-24.1%	6.5%	2.24µM*	?
CCCNC(=O)c1ccc(N2CCC3(CC2)CC(c2ccccc2)=NO3)c(NC(=O)Cc2ccc(F)cc2)c1	?	-3.5%	4.65µM*	-1.8%	6.8%	-28.7%
CC(C)CC(=O)Nc1nnc(S(=O)(=O)N2c3ccccc3CC2C)s1 (stereo unspecified)	52.9%	27.7%	9.28µM*	0.0%	-25.4%	2.2%
N#CCSc1nc2sc3c(c2c(=O)n1C1CCCCC1)CCCC3	?	-14.7%	-7.0%	33.6%	-20.0%	-26.9%
O=C(Cc1cccs1)N1CCCC(c2nc3c(nnn3Cc3ccc(F)cc3)c(=O)[nH]2)C1 (stereo unspecified)	?	-5.9%	-16.8%	-9.5%	7.8%	14.9%
COc1cc(/C=N/NP(=S)(c2ccccc2)c2ccccc2)ccc1O	/	?	?	15.7%	-50.3%	0.1%
CCc1ccc(OCC(=O)N2c3ccccc3CCc3ccccc32)cc1	9.28µM*	0.2%	i	9.9%	-11.2%	-9.7%

Bioassay records from PubChem.
